# Tested on: Noggin (protein binding on small-molecule microarray)
# Experiment: Noggin binders on small-molecule microarray, primary screen, biochemical, 635/667 nm fluorescence (AID 1095);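 also: score merges 667 nm feature fluorescence with signal to noise over triplicate slides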
# Settings: 635 nm fluorescence, higher = more signal
row,SMILES,composite z-score
1,CC(C)=CCCC(C)=CCON=C1C[C@@H](O)[C@@H](O)[C@@H]2[C@@H]3C(=O)N(c4ccc(F)cc4F)C(=O)[C@@H]3CC[C@@H]12,0.888
2,CCc1cc2c(nc1CC)CCN(CCC(C)=NO[C@H](C)c1cn([C@H](CO)Cc3ccccc3)nn1)C2,0.336
3,COC(=O)[C@H](C)NC(=O)CCC1CC(OC(=O)NCCc2ccc(F)cc2)CC2(CCCC(COC(=O)NCCC(C)C)O2)O1 (stereo not given in full),1.06
4,CCN1C(=O)[C@@H]2[C@H]3C(=CC[C@@H]2C1=O)C1(OCCCO1)[C@H]1O[C@H]1[C@H]3O,0.643
5,CCCNC(=O)OC[C@H]1O[C@H](CCON=C(C)CCN2CCc3nc(CC)c(CC)cc3C2)C=C[C@@H]1Oc1ccc(OC)cc1,0.559
6,COc1cccc([C@H]2Oc3ccc(OC)cc3C(=NO[C@H](C)c3cn([C@H](CO)Cc4ccccc4)nn3)[C@@H]2O)c1,0.259
7,Cc1ccc(S(=O)(=O)n2c3ccccc3c3nnc(C(=O)c4ccccc4)nc32)cc1,0.0828
8,CCOC(=O)[C@H](Cc1ccccc1)NC(=O)CCC1CC(OC(=O)NCc2ccc3c(c2)OCO3)CC2(CCCC(COC(=O)NCCc3ccccc3OC)O2)O1 (stereo not given in full),0.679
9,Cn1c(=O)n2n(c1=O)[C@H]1[C@H](O)[C@@H]3O[C@@H]3C(=O)[C@H]1CC2,0.457
10,C[C@@H]1CC[C@H]2C(=O)O[C@@H](Cc3ccccc3)CN2[C@H]1c1ccc(Br)cc1,0.31
11,CCOC(=O)[C@H](CC(C)C)NC(=O)CCC1CC(OC(=O)NCCc2ccc(F)cc2)CC2(CCCC(COC(=O)NCCc3ccc(Cl)cc3)O2)O1 (stereo not given in full),0.948
12,CO[C@H]1COC(=O)[C@H](C)NC(=O)CC=C[C@@H](C)[C@H](OC)COC(=O)[C@@H](OCc2ccccc2)C=C[C@@H]1C,0.941
13,C#CCCCON=C1C[C@@H](O)[C@@H](O)[C@@H]2[C@@H]3C(=O)N(c4ccc(F)cc4F)C(=O)[C@@H]3CC[C@H]12,0.844
14,O=C1C[C@@H](O)[C@@H](O)[C@@H]2[C@@H]3C(=O)N(Cc4ccc5c(c4)OCO5)C(=O)[C@@H]3CC[C@H]12,0.318

# Molecular target: Neurogenic locus notch homolog protein 3 (Homo sapiens) (UniProt Q9UM47)
# Experiment: NOTCH3 binders on small-molecule microarray, primary screen, biochemical, 635/667 nm fluorescence (AID 1096)
# Settings: NOTCH3 binding, 635 nm fluorescence, higher = more signal
# Sequence of Neurogenic locus notch homolog protein 3 (Homo sapiens) (Q9UM47 whole entry, looked up): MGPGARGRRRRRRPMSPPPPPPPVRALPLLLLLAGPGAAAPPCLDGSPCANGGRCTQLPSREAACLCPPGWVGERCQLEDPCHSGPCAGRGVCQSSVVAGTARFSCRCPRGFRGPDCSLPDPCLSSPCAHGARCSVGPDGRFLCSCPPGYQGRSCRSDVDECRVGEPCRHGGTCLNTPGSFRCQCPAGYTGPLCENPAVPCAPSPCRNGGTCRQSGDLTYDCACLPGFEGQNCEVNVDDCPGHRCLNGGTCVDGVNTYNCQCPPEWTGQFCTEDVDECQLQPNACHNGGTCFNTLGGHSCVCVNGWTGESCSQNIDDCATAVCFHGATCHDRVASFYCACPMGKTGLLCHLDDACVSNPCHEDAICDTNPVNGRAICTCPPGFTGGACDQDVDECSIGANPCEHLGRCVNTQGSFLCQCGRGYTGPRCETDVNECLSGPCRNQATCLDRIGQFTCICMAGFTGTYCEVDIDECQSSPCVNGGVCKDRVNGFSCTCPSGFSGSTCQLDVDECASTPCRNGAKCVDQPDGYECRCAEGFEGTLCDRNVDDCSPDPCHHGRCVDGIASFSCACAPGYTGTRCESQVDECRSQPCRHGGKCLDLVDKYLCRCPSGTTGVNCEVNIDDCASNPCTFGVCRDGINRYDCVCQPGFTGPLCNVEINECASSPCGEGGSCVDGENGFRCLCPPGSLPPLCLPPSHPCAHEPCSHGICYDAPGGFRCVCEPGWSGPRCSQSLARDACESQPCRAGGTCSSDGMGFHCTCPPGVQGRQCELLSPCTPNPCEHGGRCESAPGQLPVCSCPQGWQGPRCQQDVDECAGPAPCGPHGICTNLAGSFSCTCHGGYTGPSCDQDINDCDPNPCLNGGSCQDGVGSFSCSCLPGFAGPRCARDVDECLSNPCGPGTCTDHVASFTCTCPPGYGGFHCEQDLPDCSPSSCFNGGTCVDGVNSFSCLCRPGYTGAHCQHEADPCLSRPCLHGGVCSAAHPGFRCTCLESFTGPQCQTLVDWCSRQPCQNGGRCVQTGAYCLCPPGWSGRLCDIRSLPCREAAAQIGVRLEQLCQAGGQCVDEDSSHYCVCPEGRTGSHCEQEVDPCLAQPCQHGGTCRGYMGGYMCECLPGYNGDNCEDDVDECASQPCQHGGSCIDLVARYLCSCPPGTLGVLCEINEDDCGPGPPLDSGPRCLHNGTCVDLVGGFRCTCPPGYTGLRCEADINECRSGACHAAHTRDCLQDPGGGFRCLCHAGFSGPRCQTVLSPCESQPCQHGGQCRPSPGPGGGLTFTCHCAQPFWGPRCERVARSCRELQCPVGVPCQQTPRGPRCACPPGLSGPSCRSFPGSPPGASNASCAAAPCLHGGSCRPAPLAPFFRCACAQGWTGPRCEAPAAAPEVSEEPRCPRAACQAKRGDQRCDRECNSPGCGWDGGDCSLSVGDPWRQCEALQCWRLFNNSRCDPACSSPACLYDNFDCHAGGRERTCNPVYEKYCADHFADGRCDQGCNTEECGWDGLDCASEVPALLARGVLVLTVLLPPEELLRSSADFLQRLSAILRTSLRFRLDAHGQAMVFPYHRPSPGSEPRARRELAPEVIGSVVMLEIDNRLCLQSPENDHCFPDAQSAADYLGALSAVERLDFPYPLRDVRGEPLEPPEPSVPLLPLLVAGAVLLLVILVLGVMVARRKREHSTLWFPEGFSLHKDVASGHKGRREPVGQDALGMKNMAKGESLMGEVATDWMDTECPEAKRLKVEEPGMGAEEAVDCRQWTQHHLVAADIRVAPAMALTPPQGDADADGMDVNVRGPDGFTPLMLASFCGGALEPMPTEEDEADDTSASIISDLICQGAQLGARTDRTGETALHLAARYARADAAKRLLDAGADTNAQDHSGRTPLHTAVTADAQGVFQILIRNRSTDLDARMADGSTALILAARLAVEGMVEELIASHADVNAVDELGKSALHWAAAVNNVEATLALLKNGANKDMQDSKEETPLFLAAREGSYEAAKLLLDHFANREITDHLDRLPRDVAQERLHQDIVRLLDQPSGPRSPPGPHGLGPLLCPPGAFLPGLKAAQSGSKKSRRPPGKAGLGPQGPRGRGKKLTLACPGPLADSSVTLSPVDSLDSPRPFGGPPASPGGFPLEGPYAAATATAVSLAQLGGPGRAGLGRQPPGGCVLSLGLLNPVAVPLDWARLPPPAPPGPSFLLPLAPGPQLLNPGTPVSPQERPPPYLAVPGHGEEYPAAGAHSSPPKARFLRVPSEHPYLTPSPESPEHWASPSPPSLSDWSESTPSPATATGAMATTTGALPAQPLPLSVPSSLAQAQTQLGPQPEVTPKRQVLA
row,SMILES,composite z-score
1,COc1ccc(O[C@H]2C=C[C@@H](c3ccccc3)O[C@@H]2CON=CC[C@@H]2C=C[C@H](OC(C)=O)[C@@H](COC(C)=O)O2)cc1,-0.22
2,CO[C@H]1COC(=O)CC=C[C@@H](C)[C@H](NS(=O)(=O)c2ccc(C)cc2)COC(=O)CCC[C@@H]1C,0.77
3,CON=CC[C@@H]1C=C[C@H](OC(C)=O)[C@@H](COC(C)=O)O1,-0.0592
4,C=COC[C@@H]1CN2[C@@H](CC[C@@H](C)[C@@H]2c2ccc(Br)cc2)C(=O)O1,-0.906
5,O=C1[C@H]2[C@H]3[C@H](O)[C@H](O)CC(=NOCc4ccccc4)[C@@H]3CC[C@H]2C(=O)N1Cc1ccc2c(c1)OCO2,0.428
6,COC(=O)NCC=Cc1nc(CCCO)co1,0.903
7,CO[C@H]1COC(=O)CC=C[C@H](C)[C@@H](OC)COC(=O)[C@@H](C)COC(=O)CC=C[C@@H]1C,-0.399
8,COC(=O)[C@@H]1CC[C@H](C)[C@@H](c2ccc(C)cc2)N1C(=O)c1ccc(C=NOC[C@@H](C)[C@H](OCc2ccccc2)C(C)C)cc1,1.09
9,COC(=O)CC=C[C@@H](C)[C@@H](C=NO[C@@H]1O[C@H](COC(C)=O)[C@@H](OC(C)=O)[C@H](OC(C)=O)[C@H]1OC(C)=O)NS(=O)(=O)c1ccc(C)cc1,0.545
10,CCOC(=O)[C@H](CC(C)C)NC(=O)CCC1CC(OC(=O)NCc2cccc3ccccc23)CC2(CCCC(COC(=O)NCCOc3ccccc3)O2)O1 (stereo not given in full),0.859
11,COc1cccc([C@H]2Oc3ccc(OC)cc3C(=NO[C@@H](C)c3cn([C@H](CO)Cc4ccccc4)nn3)[C@@H]2O)c1,-0.367
12,COC(=O)CC=C[C@@H](C)[C@@H](C=NOC[C@H]1O[C@H](c2ccccc2)C=C[C@@H]1Oc1ccc(OC)cc1)NS(=O)(=O)c1ccc(C)cc1,-0.939
13,C=CC1=C[C@H](O)[C@@H]2O[C@@H]2C12OCCCO2,-0.239
14,COC(=O)CC=C[C@@H](C)[C@H](OCc1cccc(-c2ccccc2)c1)C1CCCCC1,-0.395
15,CC(C)CON=C1C[C@@H](O)[C@@H](O)[C@@H]2[C@@H]3C(=O)N(Cc4ccc5c(c4)OCO5)C(=O)[C@@H]3CC[C@H]12,0.846
16,COc1ccc(O[C@H]2C=C[C@@H](c3ccccc3)O[C@@H]2CON=C(C)C)cc1,-0.943
17,COC(=O)CC=C[C@@H](C)[C@@H](C=NOC(C)CN1CCCc2nc(C)c(C)cc21)OC (stereo not given in full),0.625
18,CC(C)(C)N1C(=O)[C@H]2[C@H]3[C@H](O)[C@H](O)CC(=NO[C@@H]4O[C@H](CO)[C@@H](O)[C@H](O)[C@H]4O)[C@H]3CC[C@H]2C1=O,0.155

row,SMILES,composite z-score
1,C#CCCCON=C1C[C@@H](O)[C@@H](O)[C@@H]2[C@@H]3C(=O)N(C(C)(C)C)C(=O)[C@@H]3CC[C@H]12,-0.326
2,CCOC(=O)NN=C1C[C@@H](O)[C@@H](O)[C@@H]2[C@@H]3C(=O)N([C@@H](C)c4ccccc4)C(=O)[C@@H]3CC[C@H]12,0.507
3,COC(=O)[C@@H]1CC[C@H](C)[C@@H](c2ccc(C)cc2)N1C(=O)c1ccc(C=NO[C@H](C)c2cn([C@H](CO)Cc3ccccc3)nn2)cc1,1.05
4,CCOC(=O)CCN1C(=O)[C@H]2[C@H]3[C@H](O)[C@H](O)CC(=NNC(=O)OCc4ccccc4)[C@@H]3CC[C@H]2C1=O,1.01
5,CC(C)=CCCC(C)=CCON=C1C[C@@H](O)[C@@H](O)[C@@H]2[C@@H]3C(=O)N(c4ccc(F)cc4F)C(=O)[C@@H]3CC[C@@H]12,0.678
6,CCc1cc2c(nc1CC)CCN(CCC(C)=NO[C@H](C)c1cn([C@H](CO)Cc3ccccc3)nn1)C2,-0.171
7,COC(=O)[C@H](C)NC(=O)CCC1CC(OC(=O)NCCc2ccc(F)cc2)CC2(CCCC(COC(=O)NCCC(C)C)O2)O1 (stereo not given in full),0.49
8,CCN1C(=O)[C@@H]2[C@H]3C(=CC[C@@H]2C1=O)C1(OCCCO1)[C@H]1O[C@H]1[C@H]3O,1.07
9,CCCNC(=O)OC[C@H]1O[C@H](CCON=C(C)CCN2CCc3nc(CC)c(CC)cc3C2)C=C[C@@H]1Oc1ccc(OC)cc1,-0.286
10,COc1cccc([C@H]2Oc3ccc(OC)cc3C(=NO[C@H](C)c3cn([C@H](CO)Cc4ccccc4)nn3)[C@@H]2O)c1,-0.657
11,Cc1ccc(S(=O)(=O)n2c3ccccc3c3nnc(C(=O)c4ccccc4)nc32)cc1,-0.467
12,CCOC(=O)[C@H](Cc1ccccc1)NC(=O)CCC1CC(OC(=O)NCc2ccc3c(c2)OCO3)CC2(CCCC(COC(=O)NCCc3ccccc3OC)O2)O1 (stereo not given in full),1.08
13,Cn1c(=O)n2n(c1=O)[C@H]1[C@H](O)[C@@H]3O[C@@H]3C(=O)[C@H]1CC2,0.557
14,C[C@@H]1CC[C@H]2C(=O)O[C@@H](Cc3ccccc3)CN2[C@H]1c1ccc(Br)cc1,0.22
15,CCOC(=O)[C@H](CC(C)C)NC(=O)CCC1CC(OC(=O)NCCc2ccc(F)cc2)CC2(CCCC(COC(=O)NCCc3ccc(Cl)cc3)O2)O1 (stereo not given in full),0.773
16,CO[C@H]1COC(=O)[C@H](C)NC(=O)CC=C[C@@H](C)[C@H](OC)COC(=O)[C@@H](OCc2ccccc2)C=C[C@@H]1C,-0.458
17,C#CCCCON=C1C[C@@H](O)[C@@H](O)[C@@H]2[C@@H]3C(=O)N(c4ccc(F)cc4F)C(=O)[C@@H]3CC[C@H]12,0.793
18,O=C1C[C@@H](O)[C@@H](O)[C@@H]2[C@@H]3C(=O)N(Cc4ccc5c(c4)OCO5)C(=O)[C@@H]3CC[C@H]12,0.406

# From PubChem BioAssay
